Experimental data from PubChem BioAssay AID1903 (Southern Research Specialized Biocontainment Screening …, 2009).
Values joined by “and” are separate entries in the source; they are usually repeats but may differ in a detail not shown here. Identical values can stand only once. About 1,200 (0.39%) of roughly 310,000 compounds were called active. The rule behind the calls is not given here. Not all results are given here. Results with a measured potency or affinity are listed apart.

Target: Large T antigen (Simian virus 40) (UniProt P03070)
Test: SV40 large T antigen inhibitors, biochemical (AID 1903)
Details: SV40 large T antigen ATPase/helicase inhibition assay; at 20 µM; active compounds read high

Chain of Large T antigen (Simian virus 40) (P03070 whole entry, looked up): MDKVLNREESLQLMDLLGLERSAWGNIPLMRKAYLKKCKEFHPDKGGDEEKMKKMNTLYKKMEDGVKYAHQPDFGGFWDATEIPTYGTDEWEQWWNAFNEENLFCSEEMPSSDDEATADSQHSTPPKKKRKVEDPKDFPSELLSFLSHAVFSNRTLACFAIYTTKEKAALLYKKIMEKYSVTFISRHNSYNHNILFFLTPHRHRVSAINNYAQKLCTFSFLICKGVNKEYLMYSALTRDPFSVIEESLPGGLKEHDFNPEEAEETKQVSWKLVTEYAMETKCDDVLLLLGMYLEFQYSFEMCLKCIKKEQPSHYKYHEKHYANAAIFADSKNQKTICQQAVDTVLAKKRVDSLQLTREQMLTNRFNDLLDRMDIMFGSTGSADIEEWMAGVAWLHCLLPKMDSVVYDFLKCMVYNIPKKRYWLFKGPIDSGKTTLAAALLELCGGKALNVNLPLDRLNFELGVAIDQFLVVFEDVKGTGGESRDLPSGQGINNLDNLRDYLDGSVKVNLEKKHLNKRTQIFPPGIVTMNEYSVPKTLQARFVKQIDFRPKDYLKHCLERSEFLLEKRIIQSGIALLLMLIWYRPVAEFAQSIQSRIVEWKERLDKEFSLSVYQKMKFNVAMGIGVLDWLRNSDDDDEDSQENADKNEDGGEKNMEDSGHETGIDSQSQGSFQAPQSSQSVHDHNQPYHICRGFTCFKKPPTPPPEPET

inhibition, inactive:
Cc1ccn2cc(-c3ccc(Br)cc3)nc2c1 8.41%
Brc1ccc(-c2cn3ccccc3n2)cc1 9.2%
CC(=O)Nc1cccc(-c2cn3ccc(C)cc3n2)c1 11.2%
Fc1ccc(-c2cn3ccccc3n2)cc1 0.64%
Cc1noc(C)c1C(=O)Nc1c(F)cc(F)cc1Br 0.97%
COc1cc(/C=C/C(=O)OCC(=O)NCc2ccco2)ccc1OC(F)F 8.29%
COc1ccc(CSc2nnc(-c3ccncc3)n2C)cc1F 3.25%
O=S(=O)(Nc1ccc(Br)cc1)c1cccc2cccnc12 11.5%
O=S(=O)(Nc1ccc(Cl)cc1)c1cccc2cccnc12 7.28%
NS(=O)(=O)c1cccc2cccnc12 10.6% and 4.71%
CNS(=O)(=O)c1cccc2cccnc12 -1.68%
COc1cccc2c1O/C(=N\O)C(C(=O)Nc1ccc(C)cc1)C2 (configuration not stated) 8.2%
S=C(c1ccc(Br)cc1)N1CCCC1 6.77%
COc1ccc(/C=N/NC(=O)c2ccoc2C)cc1OC 6.94%
COc1cc(/C=N/NC(=O)c2ccc3c(c2)OCCO3)c(Br)c(Br)c1O 29.5%
COc1cc(/C=N/NC(=O)c2ccc3c(c2)OCO3)ccc1O -30%
CCOc1ccc(/C=N/NC(=O)c2ccoc2C)cc1OC -2.86%
COc1cc(/C=N/NC(=O)c2ccoc2C)ccc1O 18%
COc1cccc(/C=N/NC(=O)c2ccoc2C)c1O 9.61%
CCn1c(C)nc2cc(C(=O)N/N=C/c3ccc(OC)cc3)ccc21 29.8%
CCn1c(C)nc2cc(C(=O)N/N=C/c3cccc(OC)c3O)ccc21 6.05%
CCCCN(C)CCN1C(=O)C2C(C(=O)Nc3ccc(OC)cc3)C3C=CC2(O3)C1C(=O)NC1CCCCC1 (configuration not stated) 1.82%
Cc1cccc(NC(=O)CSc2ccc3nnc(-c4cccnc4)n3n2)c1 6.51%
COC(=O)c1ccc(S(=O)(=O)NNC(=O)COc2ccc(C)cc2)cc1 6.42%
Cc1c(Nc2cc(N3CCCCCC3)c3nonc3c2[N+](=O)[O-])c(=O)n(-c2ccccc2)n1C 3.53%
CC1=C(C(=O)Nc2ccccc2)C(c2ccc(O)cc2)N2C(=O)CSC2=N1 (configuration not stated) 3.32%
Cc1nn(-c2ccccc2)c(C)c1C(=O)OCC(=O)N1CC(=O)Nc2ccccc21 10.3%
Cc1ccc2c(C)c(C(=O)N(Cc3ccc(F)cc3)C3CCS(=O)(=O)C3)oc2c1 (configuration not stated) 7.21%
O=C1CCCN1CCCNc1ncccc1[N+](=O)[O-] 1.65%
CCC(C)(O)c1[nH]c2ccc(C(=O)OC)cc2c1C (configuration not stated) 2.01%
CCCCC(CC)C1OCC(C[N+]2(C)CCOCC2)O1 (configuration not stated) 19.1%
COc1ccc(/C=N/NC(=O)c2cccnc2)cc1O 23.7%
Cc1occc1C(=O)N/N=C/c1ccc(N(C)C)cc1 21.7%
COc1ccc(/C=N/NC(=O)c2ccc(C)nc2)cc1O 33.4%
Cc1occc1C(=O)N/N=C/C=C/c1ccccc1 24.7%
CCN(CC)CC(=O)c1c(N)n(Cc2ccccc2)c(=O)n(C)c1=O 6.97%
Cc1ccc(OCCNCC(O)COc2ccccc2)cc1 (configuration not stated) 6.77%
CC(=O)Nc1cc(-c2ccccc2)ccc1O 26.7%
CC(=O)/C=C(\C)Nc1ccccc1O 21.1%
CC(=O)c1ccc(N2C(=NC(=O)C3CCCCC3)SC3CS(=O)(=O)CC32)cc1 (configuration not stated) 14.9%
Cc1cc(C(=O)CN2C(=O)NC(Cc3c[nH]c4ccccc34)C2=O)c(C)n1C (configuration not stated) -1.66%
CC(C)=N/N=c1\scc(C)n1Cc1ccco1 9.97%
Cc1cs/c(=N\N=C\c2ccccc2)n1Cc1ccco1 2.6%
O=C(O)c1ccccc1O 13.6%
O=C(O)c1cccc(O)c1O 13%
Nc1ccc(N)c(C(=O)O)c1 12.3%
Nc1ccc(C(=O)O)c(O)c1 2.41% and 26.8% and 24.4%
O=C(OCc1nnc(-c2ccccc2)o1)C1CC(=O)N(c2ccccc2)C1 (configuration not stated) 4.63%
COc1ccc(CCNCC(=O)Nc2ccccc2C(F)(F)F)cc1 4.81%
CCCCc1nnc(NC(=O)C2CCN(c3ncnc4sc(C)c(C)c34)CC2)s1 6.43%
Cc1ccc(-n2nc3c(=O)n(CC(=O)NCc4ccccc4Cl)nc(C)c3c2C)cc1 10.3%
CCOC(=O)C1=C(O)/C(=C\c2cc(C)n(-c3ccccc3F)c2C)N=C1C 5.39%
O=C(NCc1cccs1)C1CCCN1C(=O)Nc1ccc(F)cc1 (configuration not stated) 12.8%
O=C(c1ccc(S(=O)(=O)Nc2ccccc2)cc1)N1CCCC(C(F)(F)F)C1 (configuration not stated) 11.1%
CCNC(=O)O/N=C(\C)c1sc(-c2ccc(Cl)cc2)nc1C 1.49%
CN=C1S/C(=C\c2ccc(OCC(=O)OC)c(OC)c2)C(=O)N1C 3.67%
COc1cc(/C=C2/SC(=S)N(c3c(C)n(C)n(-c4ccccc4)c3=O)C2=O)ccc1O 27%
CCOc1cccc(/C=C2\NC(=S)N(c3ccccc3)C2=O)c1O 18.7%
CCOc1cc(/C=C2/NC(=O)N(CC(=O)OC)C2=O)ccc1OC 31.1%
COc1cc(/C=C2/C(=O)CNC2=O)ccc1O 37.6%
CCOc1cc(/C=C2/NC(=O)N(CC(=O)Nc3cccc(C)c3)C2=O)ccc1O 12.6%
CN=C1S/C(=C\c2ccc(O)c(Br)c2)C(=O)N1C 28.8%
COc1cc(/C=C2\CCC/C(=C\c3ccc(O)c(OC)c3)C2=O)ccc1O 9.57%
O=C(O)C1CC(=O)N(Cc2ccc(F)cc2)C1 (configuration not stated) 0.55%
COc1ccc(NC(=O)CCNC(C)=O)cc1NS(=O)(=O)c1ccc(F)cc1 3.53%
CCc1ccccc1NC(=O)CNC(=O)CCc1nc2sc3c(c2c(=O)[nH]1)CCCC3 24.8%
Cc1cccc(C)c1N=Nc1c(C)cc(O)cc1C 12.6%
Cc1ccccc1C1N(c2nccs2)C(=O)C2CCCN21 (configuration not stated) 12.4%
CCN(c1ccccc1)S(=O)(=O)c1cc(CN2C(=O)c3cccnc3C2=O)ccc1OC 13.8%
Cc1ccc(CNC(=O)/C=C/c2ccc(S(=O)(=O)N3CCOCC3)cc2)cc1 3.26%
NS(=O)(=O)c1cc(C(=O)OCC(=O)c2ccccc2)c(Cl)cc1Cl 2.42%
NCCCC[C@H](NC(=O)C1CCNCC1)c1nnc([C@@H](N)Cc2ccc(O)cc2)o1 2.89%
COc1cc(/C=C2\C(=O)N(C)C(=S)N2C)ccc1O 17.2%
COc1cc(/C=C2/SC(=Nc3ccc(O)cc3)NC2=O)ccc1O 37.7%
COc1ccc(C=C2C(=O)c3ccccc3C2=O)cc1O 36.2%
COC(=O)C1=C(C)N(CCc2ccccc2)C(=O)/C1=C\c1ccco1 10.5%
COc1cc(C=C2C(=O)c3ccccc3C2=O)cc(OC)c1OC 6.63%
COc1cc(/C=C2\NC(=S)N(C)C2=O)ccc1OCc1ccccc1F 15.8%
O=C1N/C(=C/c2ccco2)C(=O)N1Cc1ccccc1F 11.4%
COc1ccc(N=C2NC(=O)/C(=C/c3ccc(O)c(OC)c3)S2)cc1 28.3%
Cc1ccc(NC(=O)C2CCCN(c3nccc(C)n3)C2)c(C)c1 (configuration not stated) 4.92%
Cc1sc2nc(CSCC(=O)Nc3c(F)cccc3F)[nH]c(=O)c2c1C 6.91%
COc1ccc(C(=O)Nn2c(C)nc3ccccc3c2=O)cc1OC -1.86%
Cc1ccc(NC(=O)CSc2ccc3nnc(CCNC(=O)c4ccccc4)n3n2)c(C)c1 9.38%
O=C(c1ccccc1F)N1CCN(C2CCC(c3ccccc3)CC2)CC1 (configuration not stated) 18.6%
CC(C)(C)C(=O)NC(=O)Nc1ccccc1C(F)(F)F 2.7%
COC(=O)c1ccc(NC(=O)C2CCCN(S(C)(=O)=O)C2)cc1 (configuration not stated) 3.57%
C=CCCN(C1CCCC1)S(=O)(=O)c1ccccc1Br 10.4%
O=C(Nc1nc2ccc(Cl)cc2s1)[C@@H]1CCCN1C(=O)c1cccs1 -3.98%
CCOc1cc(/C=C2\C(=O)N(CCc3ccc(OC)c(OC)c3)C(C)=C2C(=O)OC)ccc1O 22.8%
COC(=O)C1=C(C)N(Cc2ccc(C)cc2)C(=O)/C1=C\c1ccc(O)c(OC)c1 11.5%
CCOC(=O)C1=C(C)N(c2ccc(C)cc2)C(=O)/C1=C\c1ccc(O)c(OC)c1 33.5%
CCOC(=O)C1=C(C)N(c2ccc(OC)cc2)C(=O)/C1=C\c1ccc(O)c(OCC)c1 28.2%
Cc1c(N2C(=O)/C(=C/c3ccccc3)SC2=S)c(=O)n(-c2ccccc2)n1C 14.5%
Cc1c(N2C(=O)/C(=C\c3cccc4ccccc34)SC2=S)c(=O)n(-c2ccccc2)n1C 9.9%
Cc1[nH]c(=O)[nH]c(=S)c1C(=O)Nc1ccc(Cl)c(Cl)c1 -9.05%
CC1(C(=O)O)CCC(C(=O)Nc2ccc(F)cc2)C1(C)C (configuration not stated) 17.4%
